What was measured:
Assay in all cases: Spec-seq (EMSA and sequencing of bound and unbound bands); 100 nM BATFx-JUNB, 1 uM dsDNA library, 50 mM K acetate, 20 mM Tris-acetate, 10 mM Mg acetate, 100 ug/ml BSA, pH 7.9, 10% glycerol, 30 min on ice; native 9% PAGE at 4 C; low values mean tight binding
Conditions in all cases: protein: recombinant;recombinant; tags: N-terminal mCherry-TEV, cleaved off;C-terminal 6His; copies: 1;1; dsDNA, one strand shown
[1] = molecular target: T1, BATF;JUNB (human;human, UniProt Q16520;P17275 1-125;148-347, |)
T1 sequence 1: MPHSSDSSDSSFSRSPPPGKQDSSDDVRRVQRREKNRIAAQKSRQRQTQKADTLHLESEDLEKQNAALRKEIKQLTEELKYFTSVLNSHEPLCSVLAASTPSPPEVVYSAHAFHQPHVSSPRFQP
T1 sequence 2: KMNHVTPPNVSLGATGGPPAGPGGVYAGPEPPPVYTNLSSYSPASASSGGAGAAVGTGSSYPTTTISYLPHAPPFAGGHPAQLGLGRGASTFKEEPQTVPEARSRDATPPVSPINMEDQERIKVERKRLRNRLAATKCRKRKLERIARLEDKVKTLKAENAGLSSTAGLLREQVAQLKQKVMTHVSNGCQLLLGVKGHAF
Outline: (§1)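 The protein, at 100 nM, was incubated with 1 μM double-stranded degenerate DNA library for 30 min on ice in NEB Cutsmart buffer with 10% glycerol, then resolved by native 9% PAGE at 4 °C. Excised bound and unbound bands were PCR-barcoded and Illumina-sequenced, and each sequence's relative binding energy in kT is −ln of its bound/unbound read-count ratio.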

[2] = molecular target: T2, BATF2 (bZIP);JUNB (human;human, UniProt Q8N1L9;P17275 1-142;148-347, |)
T2 sequence 1: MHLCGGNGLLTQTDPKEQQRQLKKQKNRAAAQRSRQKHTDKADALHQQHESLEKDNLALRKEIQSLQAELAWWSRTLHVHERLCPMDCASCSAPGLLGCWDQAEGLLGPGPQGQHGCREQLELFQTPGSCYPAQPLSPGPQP
T2 sequence 2: T1 sequence 2
Outline: as §1

[3] = molecular target: T3, BATF3;JUNB (human;human, UniProt Q9NR55;P17275 1-127;148-347, |)
T3 sequence 1: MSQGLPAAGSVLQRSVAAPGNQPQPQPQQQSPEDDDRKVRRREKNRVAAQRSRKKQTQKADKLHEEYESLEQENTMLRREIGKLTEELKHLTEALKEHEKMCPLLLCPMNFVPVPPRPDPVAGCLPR
T3 sequence 2: T1 sequence 2
Outline: as §1

Sequence	binding signal [1] [kT]	binding signal [2] [kT]	binding signal [3] [kT]
GATAGTCTCATTTTCACCCCGTGAAAAGGAGTCATTGTTCCATTACAGTATCTGT	-0.134	0.436	0.185
GATAGTCTCATTTTCACCCCGTGAAATGGCGTCATTGTTCCATTACAGTATCTGT	-0.631	-0.0754	-1.11
GATAGTCTCATTTTCACCCCGTGAAAATTAGTCATTGTTCCATTACAGTATCTGT	-1.07	-0.658	-1.24
GATAGTCTCATTTTCACCCCGTGAAATGACTCCATTGTTCCATTACAGTATCTGT	-0.151	0.566	0.168
GATAGTCTCATTTTCACCCCGTGAAATGAGTCGCTTGTTCCATTACAGTATCTGT	0.025	1.18	0.711
GATAGTCTCATTTTCACCCCGTGAAATGACTTAGTTGTTCCATTACAGTATCTGT	0.0125	0.47	0.28
GATAGTCTCATTTTCACCCCGTGAAATTGTGTCATTGTTCCATTACAGTATCTGT	-0.292	-0.0836	-0.677
GATAGTCTCATTTTCACCCCGTGAAATGACACAATTGTTCCATTACAGTATCTGT	0.0803	0.413	-0.063
GATAGTCTCATTTTCACCCCGTGAAATGAGTAAGTTGTTCCATTACAGTATCTGT	-0.362	0.572	0.139
GATAGTCTCATTTTCACCCCGTGAAATGACTAACTTGTTCCATTACAGTATCTGT	-0.35	0.462	0.0773
GATAGTCTCATTTTCACCCCGTGAAATGAGCCACTTGTTCCATTACAGTATCTGT	0.573	1.34	1.15
GATAGTCTCATTTTCACCCCGTGAAATGAGACAGTTGTTCCATTACAGTATCTGT	0.654	1.32	1.06
GATAGTCTCATTTTCACCCCGTGAAATGAGGTCATTGTTCCATTACAGTATCTGT	-0.348	0.096	-1.09
GATAGTCTCATTTTCACCCCGTGAAATGAGTCTATTGTTCCATTACAGTATCTGT	-0.119	1.33	0.647
GATAGTCTCATTTTCACCCCGTGAAAGTAAGTCATTGTTCCATTACAGTATCTGT	-0.0818	0.203	-0.041
GATAGTCTCATTTTCACCCCGTGAAATGACGCACTTGTTCCATTACAGTATCTGT	-0.31	0.227	-0.203
GATAGTCTCATTTTCACCCCGTGAAACTAAGTCATTGTTCCATTACAGTATCTGT	-0.15	0.261	-0.118
GATAGTCTCATTTTCACCCCGTGAAATGAGTCCCTTGTTCCATTACAGTATCTGT	0.424	1.38	1.03
GATAGTCTCATTTTCACCCCGTGAAATTGAGTCATTGTTCCATTACAGTATCTGT	-0.981	-0.804	-1.45
GATAGTCTCATTTTCACCCCGTGAAATGAGTAAATTGTTCCATTACAGTATCTGT	-0.0981	0.684	0.363
GATAGTCTCATTTTCACCCCGTGAAATAGAGTCATTGTTCCATTACAGTATCTGT	-0.357	0.163	-0.29
GATAGTCTCATTTTCACCCCGTGAAATGACGTGATTGTTCCATTACAGTATCTGT	-0.588	-0.181	-1.06
GATAGTCTCATTTTCACCCCGTGAAATTACGTCATTGTTCCATTACAGTATCTGT	-0.943	-1.14	-1.82
GATAGTCTCATTTTCACCCCGTGAAATGACGACATTGTTCCATTACAGTATCTGT	-0.298	0.288	-0.606

Sequence	binding signal [1] [kT]	binding signal [2] [kT]	binding signal [3] [kT]
GATAGTCTCATTTTCACCCCGTGAAATTTAGTCATTGTTCCATTACAGTATCTGT	-0.725	-0.038	-0.503
GATAGTCTCATTTTCACCCCGTGAAATGAGTTACTTGTTCCATTACAGTATCTGT	0.198	0.967	0.809
GATAGTCTCATTTTCACCCCGTGAAATGAGTCGATTGTTCCATTACAGTATCTGT	-0.215	1.01	0.391
GATAGTCTCATTTTCACCCCGTGAAAGTGAGTCATTGTTCCATTACAGTATCTGT	-1.22	-0.978	-1.65
GATAGTCTCATTTTCACCCCGTGAAATGAGTCCATTGTTCCATTACAGTATCTGT	0.0398	1.1	0.51
GATAGTCTCATTTTCACCCCGTGAAATGAATCATTTGTTCCATTACAGTATCTGT	-0.738	-0.323	-0.732
GATAGTCTCATTTTCACCCCGTGAAACGACTCATTTGTTCCATTACAGTATCTGT	-0.317	0.616	0.267
GATAGTCTCATTTTCACCCCGTGAAATGAGTCAATTGTTCCATTACAGTATCTGT	-0.554	0.156	-0.486
GATAGTCTCATTTTCACCCCGTGAAATGACTCGGTTGTTCCATTACAGTATCTGT	-0.246	0.589	0.398
GATAGTCTCATTTTCACCCCGTGAAAAGACGTCATTGTTCCATTACAGTATCTGT	-0.231	-0.0139	-0.682
GATAGTCTCATTTTCACCCCGTGAAACGGAGTCATTGTTCCATTACAGTATCTGT	-0.207	0.313	0.06
GATAGTCTCATTTTCACCCCGTGAAATGACCCACTTGTTCCATTACAGTATCTGT	0.593	1.04	0.927
GATAGTCTCATTTTCACCCCGTGAAATGAGCCAATTGTTCCATTACAGTATCTGT	0.591	1.4	0.829
GATAGTCTCATTTTCACCCCGTGAAATGACTGAGTTGTTCCATTACAGTATCTGT	-0.132	0.387	0.26
GATAGTCTCATTTTCACCCCGTGAAATGACCTCATTGTTCCATTACAGTATCTGT	-0.305	0.217	-0.817
GATAGTCTCATTTTCACCCCGTGAAATGACGCCATTGTTCCATTACAGTATCTGT	-0.429	0.257	-0.802
GATAGTCTCATTTTCACCCCGTGAAATGAAGTCATTGTTCCATTACAGTATCTGT	-0.461	0.0362	-0.997
GATAGTCTCATTTTCACCCCGTGAAATGACTCACTTGTTCCATTACAGTATCTGT	-0.778	-0.378	-0.943
GATAGTCTCATTTTCACCCCGTGAAATGACTTCATTGTTCCATTACAGTATCTGT	-0.183	0.172	-0.643
GATAGTCTCATTTTCACCCCGTGAAATGACTCTGTTGTTCCATTACAGTATCTGT	-0.0517	0.667	0.481
GATAGTCTCATTTTCACCCCGTGAAATAACGTCATTGTTCCATTACAGTATCTGT	-0.467	-0.287	-1.09
GATAGTCTCATTTTCACCCCGTGAAATGACTCCCTTGTTCCATTACAGTATCTGT	0.214	0.862	0.785
GATAGTCTCATTTTCACCCCGTGAAATGAGTCCTTTGTTCCATTACAGTATCTGT	0.17	1.09	0.708
GATAGTCTCATTTTCACCCCGTGAAAATGAGTCATTGTTCCATTACAGTATCTGT	-1.25	-1.01	-1.35

Sequence	binding signal [1] [kT]	binding signal [2] [kT]	binding signal [3] [kT]
GATAGTCTCATTTTCACCCCGTGAAATGACTCTATTGTTCCATTACAGTATCTGT	-0.0428	0.602	0.236
GATAGTCTCATTTTCACCCCGTGAAAAGAGTCATTTGTTCCATTACAGTATCTGT	-0.155	0.416	0.137
GATAGTCTCATTTTCACCCCGTGAAATGAGGCAATTGTTCCATTACAGTATCTGT	0.661	1.12	0.808
GATAGTCTCATTTTCACCCCGTGAAAGCGAGTCATTGTTCCATTACAGTATCTGT	-0.514	0.234	-0.148
GATAGTCTCATTTTCACCCCGTGAAATGAGTCTTTTGTTCCATTACAGTATCTGT	0.0504	1.04	0.768
GATAGTCTCATTTTCACCCCGTGAAATGAGTGAATTGTTCCATTACAGTATCTGT	0.0809	0.83	0.58
GATAGTCTCATTTTCACCCCGTGAAATGACGTAATTGTTCCATTACAGTATCTGT	-0.759	-0.891	-1.44
GATAGTCTCATTTTCACCCCGTGAAACAGAGTCATTGTTCCATTACAGTATCTGT	-0.149	0.309	-0.0855
GATAGTCTCATTTTCACCCCGTGAAATGAGTGATTTGTTCCATTACAGTATCTGT	0.0243	0.704	0.444
GATAGTCTCATTTTCACCCCGTGAAATGACTCGTTTGTTCCATTACAGTATCTGT	-0.0971	0.491	0.243
GATAGTCTCATTTTCACCCCGTGAAAGTGTGTCATTGTTCCATTACAGTATCTGT	-0.342	-0.00937	-0.359
GATAGTCTCATTTTCACCCCGTGAAATAACTCATTTGTTCCATTACAGTATCTGT	-0.0626	0.612	0.332
GATAGTCTCATTTTCACCCCGTGAAACGAGTCATTTGTTCCATTACAGTATCTGT	-0.477	0.283	-0.111
GATAGTCTCATTTTCACCCCGTGAAATGAGTGAGTTGTTCCATTACAGTATCTGT	-0.103	0.64	0.377
GATAGTCTCATTTTCACCCCGTGAAATGACTTAATTGTTCCATTACAGTATCTGT	-0.138	0.212	-0.344
GATAGTCTCATTTTCACCCCGTGAAATAAGTCATTTGTTCCATTACAGTATCTGT	-0.248	0.152	-0.202
GATAGTCTCATTTTCACCCCGTGAAATGATGTCATTGTTCCATTACAGTATCTGT	-0.738	-0.708	-1.63
GATAGTCTCATTTTCACCCCGTGAAATGACGTCGTTGTTCCATTACAGTATCTGT	-0.291	0.27	-0.759
GATAGTCTCATTTTCACCCCGTGAAATGAGACAATTGTTCCATTACAGTATCTGT	0.693	1.52	0.853
GATAGTCTCATTTTCACCCCGTGAAATGACTCAATTGTTCCATTACAGTATCTGT	-0.531	-0.145	-0.634
GATAGTCTCATTTTCACCCCGTGAAATGGAGTCATTGTTCCATTACAGTATCTGT	-0.329	0.239	-0.305
GATAGTCTCATTTTCACCCCGTGAAATTAAGTCATTGTTCCATTACAGTATCTGT	-0.398	-0.048	-0.719
